# Measured values taken from publication PMC7862700, “An all-to-all approach to the identification of sequence-specific readers for epigenetic DNA modifications on cytosine”.
# What was measured:
# Test in all cases: DAPPL (digital affinity profiling via proximity ligation, sequencing); 10 mM Tris-HCl pH 7.5, 50 mM NaCl, 1 mM DTT, 4% glycerol, room temperature, 30 min; GST-TFs on glutathione beads, 16-mer random dsDNA library, 0.1% formaldehyde crosslink after washing; high values mean tight binding
# Conditions in all cases: protein: recombinant; tags: N-terminal GST; dsDNA, one strand shown
# [1] = target: T1, FLI1 (Homo sapiens, UniProt Q01543 1-452)
# T1 sequence: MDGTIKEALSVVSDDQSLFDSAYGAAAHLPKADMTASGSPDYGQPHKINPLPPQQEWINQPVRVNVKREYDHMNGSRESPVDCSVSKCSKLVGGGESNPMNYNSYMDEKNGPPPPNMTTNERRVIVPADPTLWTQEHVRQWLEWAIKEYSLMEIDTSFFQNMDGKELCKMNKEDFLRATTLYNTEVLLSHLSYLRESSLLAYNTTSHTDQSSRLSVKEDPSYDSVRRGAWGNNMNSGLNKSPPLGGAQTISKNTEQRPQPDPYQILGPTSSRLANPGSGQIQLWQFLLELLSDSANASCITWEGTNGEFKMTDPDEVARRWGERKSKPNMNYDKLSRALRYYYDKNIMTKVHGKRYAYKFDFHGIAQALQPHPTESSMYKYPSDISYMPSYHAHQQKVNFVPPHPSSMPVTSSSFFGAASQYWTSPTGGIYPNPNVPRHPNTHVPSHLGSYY
# How it was run: (§1)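 Human transcription factors fused to GST were expressed in yeast, captured on glutathione beads, given DNA barcodes and pooled with a GST-only negative control. Pools were incubated with 200 nmole of a 16-mer random double-stranded DNA library in Tris/NaCl/DTT/glycerol buffer at room temperature for 30 min. They were then washed, crosslinked with 0.1% formaldehyde, proximity-ligated (BsaI/T4 ligase, 1 h, 37 °C), PCR-amplified and sequenced on an Illumina NextSeq500. Binding signal is each 6-mer's read frequency for a factor divided by its frequency for the GST control.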
# [2] = target: T2, ELK1 (Homo sapiens, UniProt P19419 1-428)
# T2 sequence: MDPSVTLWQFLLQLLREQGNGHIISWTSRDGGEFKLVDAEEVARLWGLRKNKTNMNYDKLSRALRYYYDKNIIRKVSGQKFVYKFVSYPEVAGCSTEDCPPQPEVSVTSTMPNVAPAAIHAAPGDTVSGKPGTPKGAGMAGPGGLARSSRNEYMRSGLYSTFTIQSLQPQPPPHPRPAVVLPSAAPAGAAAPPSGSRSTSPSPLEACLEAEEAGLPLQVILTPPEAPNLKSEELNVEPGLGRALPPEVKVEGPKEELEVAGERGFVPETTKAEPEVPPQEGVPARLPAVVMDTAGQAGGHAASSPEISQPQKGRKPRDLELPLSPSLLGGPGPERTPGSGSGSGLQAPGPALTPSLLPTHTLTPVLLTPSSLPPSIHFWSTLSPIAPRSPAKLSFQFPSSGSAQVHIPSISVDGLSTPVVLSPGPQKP
# How it was run: as §1
# [3] = target: T3, GABPA (Homo sapiens, UniProt Q06546 1-454)
# T3 sequence: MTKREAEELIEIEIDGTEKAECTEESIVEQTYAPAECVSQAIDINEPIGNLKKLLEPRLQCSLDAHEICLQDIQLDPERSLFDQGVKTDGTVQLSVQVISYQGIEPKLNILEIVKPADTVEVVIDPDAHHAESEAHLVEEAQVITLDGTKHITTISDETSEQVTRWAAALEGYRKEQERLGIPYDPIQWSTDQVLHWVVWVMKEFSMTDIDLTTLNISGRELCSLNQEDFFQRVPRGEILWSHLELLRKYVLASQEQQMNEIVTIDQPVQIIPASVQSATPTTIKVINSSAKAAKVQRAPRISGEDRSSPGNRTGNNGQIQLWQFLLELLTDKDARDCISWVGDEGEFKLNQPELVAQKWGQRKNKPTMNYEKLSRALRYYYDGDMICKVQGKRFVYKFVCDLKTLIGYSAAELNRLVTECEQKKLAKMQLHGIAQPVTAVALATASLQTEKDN
# How it was run: as §1
# [4] = target: T4, ERG (Homo sapiens, UniProt P11308 1-479)
# T4 sequence: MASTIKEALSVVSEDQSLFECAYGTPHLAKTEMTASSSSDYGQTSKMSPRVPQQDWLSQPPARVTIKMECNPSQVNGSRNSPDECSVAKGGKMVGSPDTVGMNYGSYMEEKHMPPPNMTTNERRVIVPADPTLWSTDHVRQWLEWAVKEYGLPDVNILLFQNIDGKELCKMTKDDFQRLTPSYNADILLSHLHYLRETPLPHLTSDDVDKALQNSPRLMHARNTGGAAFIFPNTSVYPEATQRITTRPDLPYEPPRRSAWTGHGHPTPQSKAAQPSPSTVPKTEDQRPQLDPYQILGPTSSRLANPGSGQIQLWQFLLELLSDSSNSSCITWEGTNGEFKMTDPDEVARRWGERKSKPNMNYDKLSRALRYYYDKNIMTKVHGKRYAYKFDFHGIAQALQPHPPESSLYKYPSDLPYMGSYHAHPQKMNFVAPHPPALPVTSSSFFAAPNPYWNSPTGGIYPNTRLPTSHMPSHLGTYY
# How it was run: as §1
# [5] = target: ELF1 (Homo sapiens, UniProt P32519 1-619)
# Sequence of ELF1 (P32519 whole entry): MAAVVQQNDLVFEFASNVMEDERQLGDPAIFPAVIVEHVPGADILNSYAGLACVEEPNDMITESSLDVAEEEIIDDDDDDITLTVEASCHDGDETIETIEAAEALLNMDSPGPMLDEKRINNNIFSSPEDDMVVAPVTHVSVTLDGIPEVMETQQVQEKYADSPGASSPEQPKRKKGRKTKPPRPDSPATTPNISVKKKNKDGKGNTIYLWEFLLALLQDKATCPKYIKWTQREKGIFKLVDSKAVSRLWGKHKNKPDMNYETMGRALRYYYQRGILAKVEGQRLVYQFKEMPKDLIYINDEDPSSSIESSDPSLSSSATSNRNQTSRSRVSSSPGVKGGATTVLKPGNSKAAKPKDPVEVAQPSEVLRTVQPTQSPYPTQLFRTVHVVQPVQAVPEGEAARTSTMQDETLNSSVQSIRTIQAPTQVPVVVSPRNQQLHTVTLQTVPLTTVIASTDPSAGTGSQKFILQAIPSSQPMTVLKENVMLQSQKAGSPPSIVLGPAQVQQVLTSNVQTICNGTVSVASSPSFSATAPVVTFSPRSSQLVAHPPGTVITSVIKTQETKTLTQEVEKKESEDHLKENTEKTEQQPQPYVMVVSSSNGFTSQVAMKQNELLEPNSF
# How it was run: as §1
# [6] = target: T5, EHF (Homo sapiens, UniProt Q9NZC4 1-300)
# T5 sequence: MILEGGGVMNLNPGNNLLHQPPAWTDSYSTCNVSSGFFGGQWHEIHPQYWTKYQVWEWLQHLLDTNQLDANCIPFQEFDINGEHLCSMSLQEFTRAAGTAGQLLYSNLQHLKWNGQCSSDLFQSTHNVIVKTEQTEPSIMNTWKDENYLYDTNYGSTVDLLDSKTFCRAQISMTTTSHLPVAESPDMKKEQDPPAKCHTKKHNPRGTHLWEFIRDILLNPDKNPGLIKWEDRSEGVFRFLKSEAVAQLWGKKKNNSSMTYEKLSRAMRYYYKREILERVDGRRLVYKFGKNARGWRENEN
# How it was run: as §1
# [7] = target: SPI1 (Homo sapiens, UniProt P17947 1-270)
# How it was run: as §1
# [8] = target: SPIB (Homo sapiens, UniProt Q01892 1-262)
# Sequence of SPIB (Q01892 whole entry): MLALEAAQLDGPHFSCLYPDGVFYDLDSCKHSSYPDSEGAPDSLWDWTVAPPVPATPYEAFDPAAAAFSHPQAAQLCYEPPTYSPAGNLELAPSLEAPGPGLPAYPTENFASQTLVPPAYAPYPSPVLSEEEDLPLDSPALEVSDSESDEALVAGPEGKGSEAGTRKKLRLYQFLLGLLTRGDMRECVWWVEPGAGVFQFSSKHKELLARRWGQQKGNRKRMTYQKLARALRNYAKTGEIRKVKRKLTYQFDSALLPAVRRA
# How it was run: as §1
# [9] = target: T6, ELK3 (Homo sapiens, UniProt P41970 1-407)
# T6 sequence: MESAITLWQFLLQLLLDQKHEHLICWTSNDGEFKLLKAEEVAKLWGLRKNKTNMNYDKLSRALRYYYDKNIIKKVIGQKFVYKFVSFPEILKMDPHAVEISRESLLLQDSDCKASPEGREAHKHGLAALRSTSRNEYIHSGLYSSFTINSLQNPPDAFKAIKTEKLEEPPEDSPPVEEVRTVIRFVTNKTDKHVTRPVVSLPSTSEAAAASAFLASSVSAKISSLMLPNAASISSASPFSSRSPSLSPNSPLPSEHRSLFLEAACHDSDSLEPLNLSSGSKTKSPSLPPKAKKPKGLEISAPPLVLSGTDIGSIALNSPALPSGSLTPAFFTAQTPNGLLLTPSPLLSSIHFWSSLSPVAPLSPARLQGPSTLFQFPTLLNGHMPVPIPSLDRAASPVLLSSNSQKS
# How it was run: as §1
# [10] = target: T7, FEV (Homo sapiens, UniProt Q99581 1-238)
# T7 sequence: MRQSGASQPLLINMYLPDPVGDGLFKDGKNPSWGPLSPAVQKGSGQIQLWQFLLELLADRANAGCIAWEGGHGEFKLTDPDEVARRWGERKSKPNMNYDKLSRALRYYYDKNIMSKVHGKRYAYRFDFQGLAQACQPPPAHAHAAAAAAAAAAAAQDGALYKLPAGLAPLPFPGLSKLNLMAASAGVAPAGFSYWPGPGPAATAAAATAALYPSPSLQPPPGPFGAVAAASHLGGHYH
# How it was run: as §1
# [11] = target: ETV5 (Homo sapiens, UniProt P41161 1-510)
# Sequence of ETV5 (P41161 whole entry): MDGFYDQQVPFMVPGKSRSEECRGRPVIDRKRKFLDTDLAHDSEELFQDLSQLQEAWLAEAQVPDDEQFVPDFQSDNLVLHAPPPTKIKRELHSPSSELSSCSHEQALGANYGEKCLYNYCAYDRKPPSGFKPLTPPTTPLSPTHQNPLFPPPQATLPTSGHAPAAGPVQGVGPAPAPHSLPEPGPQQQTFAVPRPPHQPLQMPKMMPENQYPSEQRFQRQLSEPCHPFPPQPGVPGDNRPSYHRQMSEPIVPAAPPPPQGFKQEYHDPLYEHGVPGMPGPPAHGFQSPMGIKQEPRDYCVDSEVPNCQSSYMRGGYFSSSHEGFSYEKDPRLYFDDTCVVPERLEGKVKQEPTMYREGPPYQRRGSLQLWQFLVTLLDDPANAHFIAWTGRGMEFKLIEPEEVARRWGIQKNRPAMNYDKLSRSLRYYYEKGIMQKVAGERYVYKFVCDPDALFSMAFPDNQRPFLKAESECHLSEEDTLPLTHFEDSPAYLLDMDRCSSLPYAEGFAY
# How it was run: as §1
# [12] = target: T8, SPIC (Homo sapiens, UniProt Q8N5J4 1-248)
# T8 sequence: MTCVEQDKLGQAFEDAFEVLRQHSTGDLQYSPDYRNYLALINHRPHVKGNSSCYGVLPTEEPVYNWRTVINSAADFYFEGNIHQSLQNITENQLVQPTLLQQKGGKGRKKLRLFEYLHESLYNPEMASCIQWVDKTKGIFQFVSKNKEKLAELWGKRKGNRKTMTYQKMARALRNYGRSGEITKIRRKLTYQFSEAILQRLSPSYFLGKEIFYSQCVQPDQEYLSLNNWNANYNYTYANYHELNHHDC
# How it was run: as §1
# [13] = target: ELF4 (Homo sapiens, UniProt Q99607 1-663)
# Sequence of ELF4 (Q99607 whole entry): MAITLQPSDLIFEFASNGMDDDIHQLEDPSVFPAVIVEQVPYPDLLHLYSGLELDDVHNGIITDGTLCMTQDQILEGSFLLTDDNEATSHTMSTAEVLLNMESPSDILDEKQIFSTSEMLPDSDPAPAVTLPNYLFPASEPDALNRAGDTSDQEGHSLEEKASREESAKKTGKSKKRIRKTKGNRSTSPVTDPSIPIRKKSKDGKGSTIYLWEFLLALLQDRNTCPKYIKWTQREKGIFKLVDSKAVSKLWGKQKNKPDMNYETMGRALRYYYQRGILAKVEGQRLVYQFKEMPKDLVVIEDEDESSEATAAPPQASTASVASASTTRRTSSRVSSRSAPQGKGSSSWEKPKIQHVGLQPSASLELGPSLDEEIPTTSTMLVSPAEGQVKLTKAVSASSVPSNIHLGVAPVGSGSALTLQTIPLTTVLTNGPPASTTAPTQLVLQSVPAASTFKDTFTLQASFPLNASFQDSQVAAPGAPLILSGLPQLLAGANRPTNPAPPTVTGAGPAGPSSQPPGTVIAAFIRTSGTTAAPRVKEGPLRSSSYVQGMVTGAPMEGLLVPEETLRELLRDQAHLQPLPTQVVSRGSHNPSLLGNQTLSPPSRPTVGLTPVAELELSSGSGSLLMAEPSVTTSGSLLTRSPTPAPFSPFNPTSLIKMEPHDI
# How it was run: as §1
# [14] = target: T9, ELK4 (Homo sapiens, UniProt P28324-2 1-405)
# T9 sequence: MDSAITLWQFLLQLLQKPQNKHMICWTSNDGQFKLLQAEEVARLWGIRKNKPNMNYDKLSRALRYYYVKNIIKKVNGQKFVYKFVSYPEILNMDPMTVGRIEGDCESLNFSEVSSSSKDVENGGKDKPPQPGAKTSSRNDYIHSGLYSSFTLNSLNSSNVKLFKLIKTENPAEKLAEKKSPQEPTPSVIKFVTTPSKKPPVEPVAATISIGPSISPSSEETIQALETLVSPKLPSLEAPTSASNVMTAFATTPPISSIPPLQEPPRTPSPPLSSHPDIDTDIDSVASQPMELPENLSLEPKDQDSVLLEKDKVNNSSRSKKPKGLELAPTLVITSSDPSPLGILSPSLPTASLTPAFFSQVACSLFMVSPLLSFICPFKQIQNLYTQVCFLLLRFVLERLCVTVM
# How it was run: as §1
# [15] = target: T10, ETV2 (Homo sapiens, UniProt O00321 1-342)
# T10 sequence: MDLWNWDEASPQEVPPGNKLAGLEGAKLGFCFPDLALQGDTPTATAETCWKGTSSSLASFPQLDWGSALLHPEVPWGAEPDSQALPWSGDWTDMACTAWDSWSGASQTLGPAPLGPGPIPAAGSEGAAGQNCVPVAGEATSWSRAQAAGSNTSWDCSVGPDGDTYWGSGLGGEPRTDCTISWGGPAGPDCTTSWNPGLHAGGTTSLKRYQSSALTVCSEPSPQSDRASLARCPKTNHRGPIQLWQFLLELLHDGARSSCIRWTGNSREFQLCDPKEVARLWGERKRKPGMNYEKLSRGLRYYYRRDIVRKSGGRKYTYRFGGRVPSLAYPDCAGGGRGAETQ
# How it was run: as §1
# [16] = target: T11, ELF3 (Homo sapiens, UniProt P78545 1-371)
# T11 sequence: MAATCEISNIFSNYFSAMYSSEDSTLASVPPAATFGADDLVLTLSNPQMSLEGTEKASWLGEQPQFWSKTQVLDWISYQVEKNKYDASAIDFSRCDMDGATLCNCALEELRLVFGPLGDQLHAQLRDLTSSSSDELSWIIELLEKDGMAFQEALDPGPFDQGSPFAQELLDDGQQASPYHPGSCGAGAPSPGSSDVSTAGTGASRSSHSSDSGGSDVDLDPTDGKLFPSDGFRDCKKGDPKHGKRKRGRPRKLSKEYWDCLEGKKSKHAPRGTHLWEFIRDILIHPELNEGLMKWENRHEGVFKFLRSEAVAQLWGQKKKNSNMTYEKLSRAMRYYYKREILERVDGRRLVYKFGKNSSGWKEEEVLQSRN
# How it was run: as §1
# [17] = target: ETV1 (Homo sapiens, UniProt P50549 1-477)
# Sequence of ETV1 (P50549 whole entry): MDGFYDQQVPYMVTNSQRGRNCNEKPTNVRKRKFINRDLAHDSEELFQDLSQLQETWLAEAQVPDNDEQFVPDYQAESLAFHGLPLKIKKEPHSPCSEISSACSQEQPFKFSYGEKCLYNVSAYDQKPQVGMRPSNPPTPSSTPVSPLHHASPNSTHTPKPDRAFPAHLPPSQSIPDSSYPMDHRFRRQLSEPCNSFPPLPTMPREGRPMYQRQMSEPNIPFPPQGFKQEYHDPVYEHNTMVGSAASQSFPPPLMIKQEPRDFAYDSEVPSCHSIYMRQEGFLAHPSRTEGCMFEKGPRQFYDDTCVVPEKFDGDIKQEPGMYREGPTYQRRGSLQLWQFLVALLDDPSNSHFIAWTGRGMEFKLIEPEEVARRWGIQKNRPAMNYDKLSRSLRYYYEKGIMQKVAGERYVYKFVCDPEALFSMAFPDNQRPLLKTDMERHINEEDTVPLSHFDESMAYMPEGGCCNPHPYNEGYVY
# How it was run: as §1
Sequence,binding signal [1],binding signal [2],binding signal [3],binding signal [4],binding signal [5],binding signal [6],binding signal [7],binding signal [8],binding signal [9],binding signal [10],binding signal [11],binding signal [12],binding signal [13],binding signal [14],binding signal [15],binding signal [16],binding signal [17]
CGCCCC,"1.12 fold enrichment (6-mer frequency, TF over GST control)","1.17 fold enrichment (6-mer frequency, TF over GST control)","1.11 fold enrichment (6-mer frequency, TF over GST control)","1.14 fold enrichment (6-mer frequency, TF over GST control)","1.22 fold enrichment (6-mer frequency, TF over GST control)","1.19 fold enrichment (6-mer frequency, TF over GST control)","1.18 fold enrichment (6-mer frequency, TF over GST control)","1.1 fold enrichment (6-mer frequency, TF over GST control)","1.18 fold enrichment (6-mer frequency, TF over GST control)","1.21 fold enrichment (6-mer frequency, TF over GST control)","1.23 fold enrichment (6-mer frequency, TF over GST control)","1.24 fold enrichment (6-mer frequency, TF over GST control)","1.28 fold enrichment (6-mer frequency, TF over GST control)","1.06 fold enrichment (6-mer frequency, TF over GST control)","1.02 fold enrichment (6-mer frequency, TF over GST control)","1.09 fold enrichment (6-mer frequency, TF over GST control)","1.25 fold enrichment (6-mer frequency, TF over GST control)"
TGTCAT,"1.24 fold enrichment (6-mer frequency, TF over GST control)","1.08 fold enrichment (6-mer frequency, TF over GST control)","1.18 fold enrichment (6-mer frequency, TF over GST control)","1.11 fold enrichment (6-mer frequency, TF over GST control)","1.15 fold enrichment (6-mer frequency, TF over GST control)","1.17 fold enrichment (6-mer frequency, TF over GST control)","1.09 fold enrichment (6-mer frequency, TF over GST control)","1.2 fold enrichment (6-mer frequency, TF over GST control)","1.04 fold enrichment (6-mer frequency, TF over GST control)","1.1 fold enrichment (6-mer frequency, TF over GST control)","1.18 fold enrichment (6-mer frequency, TF over GST control)","1.16 fold enrichment (6-mer frequency, TF over GST control)","1.13 fold enrichment (6-mer frequency, TF over GST control)","1.08 fold enrichment (6-mer frequency, TF over GST control)","1.11 fold enrichment (6-mer frequency, TF over GST control)","1.06 fold enrichment (6-mer frequency, TF over GST control)","1.18 fold enrichment (6-mer frequency, TF over GST control)"
